Molecules are shown by their SMILES. In all, about 52,000 compounds went through this assay and about 4,300 (8.3%) were called active. No stated cut-off is given here; in the data, active means survival mostly below about 52% (no sharp cut-off); inactive means mostly above about 56%. Many of the other results were omitted from the sample, so actives are more common in it than they were.

The test deals with DeltatarO mutant. The test is described as follows: growth inhibition of S. aureus wild type versus tarO mutant, primary screen, teichoic acid synthesis inhibitors, RN4220, OD600 (AID 463173). The conditions noted are these: OD600, 18 h, active compounds read low, screened at 18.75 µg/mL (by protocol).
Turning to `Cc1ccc(-c2ccc(CCC(=O)O)n2-c2ccc(C(C)C)cc2)cc1`, the survival was 44% (inactive).
Consider `CCOc1ccc(CNC(=O)c2ccc3c(c2)sc2nc(-c4ccc(OC)cc4)cn23)cc1`, for which the survival was 84% (inactive).
In the case of `Cc1ccc(NC(=O)CSc2ncc3c(n2)-c2ccc(Cl)cc2N(C)S3(=O)=O)cc1F`, the survival is 69% (inactive).
For the compound `COc1ccccc1C(=O)Nc1c(C(=O)N2CCN(c3ccccc3F)CC2)oc2ccccc12`, the survival was 92% (inactive).
For the compound `CCC(=O)Nc1nnc(S(=O)(=O)N2CCCCCC2)s1`, the survival is 89% (inactive).
Next, `COc1ccc(-c2nc3cnccn3c2NCc2ccc3c(c2)OCO3)cc1CN1CCOCC1`: 88% (inactive); `c1ccc(N2CCN(c3ncnc4c3nc3n4CCCCC3)CC2)cc1`: 89% (inactive).
With `CCOC(=O)c1ccccc1NC(=O)N1CCc2c(sc(C)c2CC)C1c1ccccc1` (configuration not stated), the survival was 124% (inactive).
In the case of `Cc1ccccc1CCNC(=O)c1ccc2c(c1)nc1n2CCC(C)C1` (configuration not stated), the survival is 83% (inactive).
The figure for `O=C(Oc1ccccc1Cl)c1cc(-c2ccc3c(c2)OCCO3)on1` is -2% (active).
For `Cc1nn(-c2ccccc2)c2[nH]c(=O)c(CNCc3cccnc3)cc12`, the survival was 102% (inactive).
Take `COC(=O)CNc1ccc(C)c(C)c1`: the survival was 67% (inactive).
Take `CCC(c1nnnn1CCOC)N1CCN(c2nc3ccccc3s2)CC1` (configuration not stated): the survival was 87% (inactive).
For `COC(=O)c1c(-c2ccc(Cl)cc2)noc1N1CCN(c2ccc(F)cc2)CC1`, the survival was 83% (inactive).
Regarding `O=C(c1ccco1)N(Cc1cccs1)c1ccc(F)cc1`, the survival is 111% (inactive).
As for `CCS(=O)(=O)c1ncc(Cl)c(C(=O)Nc2ccccc2)n1`, the survival was 52% (inactive).
For `Cc1c(NC(=O)C(C)(C)Oc2ccc(Cl)cc2)cccc1-c1nc2ccccc2o1`, the survival is 2% (active).
Turning to `COc1ccc(Cl)cc1NC(=O)Cn1cc(S(=O)(=O)Cc2cccc(Cl)c2)c2ccccc21`, the survival is 83% (inactive).
Next, `O=C(NCCCc1nc2ccccc2n1Cc1ccccc1F)c1ccco1`: 63% (inactive).
For the compound `Cc1ccc(N2C(=O)C3CN4CCCN4C3C2=O)cc1` (configuration not stated), the survival is 78% (inactive).
For `Cc1ccc2oc(=O)n(CCNC(=O)Nc3ccccc3C)c2c1`, the survival was 109% (inactive).
For `O=C(NCc1cccc(Br)c1)C1CCCCN1S(=O)(=O)c1ccc(F)cc1` (configuration not stated), the survival is 89% (inactive).
Next, `O=C(Nc1ccc(Br)cc1)Nc1nc2c(s1)CCCCCC2`: 83% (inactive); `COC(=O)c1cc2oc3ccccc3c2n1Cc1cccc(C)c1`: 31% (active); `CCSc1nc2ccccc2c(OCc2ccccc2Cl)c1C(=O)OC`: 64% (inactive).
On to `COC(=O)c1c(NC(=O)CCCOc2cccc(C)c2)sc2c1CCC2`, for which the survival was 15% (active).
The figure for `O=C(CCC1N=C2c3ccccc3N=C(SCc3cccc(Cl)c3)N2C1=O)NCCc1ccccc1` (configuration not stated) is 63% (inactive); for `Cc1cc(C(=O)Nc2ccccc2C(=O)O)c(C)o1` it is 66% (inactive).
For the compound `COC(=O)c1c(SCC(=O)Nc2cccc(C(F)(F)F)c2)[nH]c2ccccc2c1=O`, the survival is 82% (inactive).
`COc1ccc(CNc2nc(-c3ccco3)nn2S(=O)(=O)c2ccc3ccccc3c2)cc1OC`: the survival is 58% (active).
The figure for `Cc1c(C(=O)N(Cc2ccc(N(C)C)cc2)CC2CCCO2)oc2ccccc12` (configuration not stated) is 61% (inactive); for `COc1ccc2[nH]c(C)c(CCNS(=O)(=O)c3cc(F)ccc3OC)c2c1` it is 57% (inactive).
Regarding `Cc1ccc2c(CC(=O)Nc3nnc(C(C)C)s3)coc2c1C`, the survival is 101% (inactive).
For `COc1c(C)cc(Br)cc1C(=O)Nc1ccc(-c2nc3ncccc3o2)cc1`, the survival is 50% (inactive).
With `COc1ccc(NC(=O)c2cc3c(-c4ccccc4F)nn(C)c3s2)c(OC)c1`, the survival is 44% (active).
As to `Cc1c(NC(=O)C(C)(C)Oc2ccc(Cl)cc2)cccc1-c1nc2ncccc2o1`, the survival is 19% (active).
Turning to `O=C(Nc1nc2n(n1)C(c1ccc(F)cc1)C=C(c1ccc(Cl)cc1)N2)c1ccco1` (configuration not stated), the survival was 16% (active).
For the compound `O=C(c1cc2c(=O)[nH]c3ccccc3c2s1)N1CCN(c2ccc(F)cc2)CC1`, the survival was 51% (inactive).
For `CC(C)OCCCn1c(=O)c2ccccc2n2c(-c3ccccc3)nnc12`, the survival is 105% (inactive).
As for `CCC(=O)Nc1ccccc1-c1nc2ccccc2n(C(CC)C(=O)Nc2cccc(C(C)=O)c2)c1=O` (configuration not stated), the survival is 91% (inactive).
As for `CC(C)OC(=O)CSc1nnc(-c2ccc(O)cc2)o1`, the survival was 72% (inactive).
Next, `O=C(NC1CC(=O)N(c2cccc(F)c2)C1)c1ccc(S(=O)(=O)N2CCCC2)cc1` (configuration not stated): 68% (inactive); `Cc1c(C(=O)OC(C)C)sc(NC(=O)C2c3ccccc3Oc3ccccc32)c1C(=O)OC(C)C`: 80% (inactive); `CCN1C(=O)C2(c3ccccc31)c1c(oc3ccccc3c1=O)C(=O)N2CCOC` (configuration not stated): 67% (inactive).
The figure for `Cc1ccc2nc(Cl)c3cc(C(=O)NCCCN(C)Cc4ccccc4)sc3c2c1` is -9% (active); for `Cc1oc(-c2ccc(Cl)cc2)nc1Cn1c(=O)cc(-c2ccccc2)c2c(C)nn(C)c21` it is 88% (inactive).
In the case of `CCOc1ccc(NC(=O)C2CCCN(S(=O)(=O)c3ccc(Br)s3)C2)cc1` (configuration not stated), the survival was 101% (inactive).
For the compound `COc1ccc(Cl)cc1S(=O)(=O)N1CCN(C(=O)c2cc(-c3ccc(Br)cc3)n[nH]2)CC1`, the survival is 47% (active).
With `CCOC(=O)CCCN1C(=O)CCn2nc(-c3cn(C)c4ccccc34)cc21`, the survival was 69% (inactive).
For the compound `CCn1c(CN2CCCCC2)nc2cc(NC(=O)COc3cc(C)ccc3C(C)C)ccc21`, the survival was 73% (inactive).
Take `COc1ccc(Nc2c(-c3ccc(C)o3)nc3cc(C)ccn23)cc1`: the survival is 75% (inactive).
In the case of `Cc1ccc(NC(=O)C2CCCN(c3ncnc4c3nc3n4CCCCC3)C2)c(Br)c1` (configuration not stated), the survival was 87% (inactive).
Take `Cc1oc(-c2ccccc2F)nc1CS(=O)CC(=O)NC(C)C` (configuration not stated): the survival is 89% (inactive).
As for `Cc1cccc(N2CCN(C(=O)C3CCN(c4ncnc5c4nc4n5CCCCC4)CC3)CC2C)c1` (configuration not stated), the survival was 6% (active).
Consider `CC(C)Cn1cc(NC(=O)NCc2ccccc2)c2ccccc2c1=O`, for which the survival was 74% (inactive).
For `Nc1nc(N)c(S(=O)(=O)c2ccccc2)c(Nc2ccc(F)cc2)n1`, the survival was 72% (inactive).
Regarding `CCOc1ccc2oc(=O)cc(CN3CCN(C(=O)c4ccc(OC)c(OC)c4)CC3)c2c1`, the survival is 50% (inactive).
As to `Cc1cc(C)n(-c2nc3ccccc3nc2Nc2ccc(Cl)c(Cl)c2)n1`, the survival is 0% (active).
The figure for `O=c1c2oc3ccccc3c2n(Cc2ccccc2)c(=O)n1Cc1ccco1` is 95% (inactive); for `CCCSc1ncc(Cl)c(C(=O)Nc2c(C(=O)c3ccc(F)cc3)oc3ccccc23)n1` it is 44% (active); for `CCOC(=O)c1c(CN(C)C)oc2ccc(O)cc12` it is 88% (inactive).
As to `CCOc1ccc(CNC(=O)CSc2c3c(nc4cc(Cl)ccc24)CCCC3)cc1`, the survival was 51% (inactive).
For `CCc1ccc(-n2c(N3CCN(c4ccc(F)cc4)CC3)nc3ccccc3c2=O)cc1`, the survival is 83% (inactive).
The figure for `Cc1oc(-c2cccc(Cl)c2)nc1CN1CCC(C(=O)NCCCN2CCN(c3ccc(F)cc3)CC2)CC1` is 119% (inactive); for `COc1cccc(NC(=O)CN2C(=O)c3cccnc3Oc3ccc(Cl)cc32)c1` it is 80% (inactive).
Regarding `COc1ccc(CNC(=O)c2cc3cc4ccc(C)cc4nc3o2)cc1`, the survival was 74% (inactive).
On to `Cc1ccc(CNC(=O)C2CCN(c3nc4ccc(C)cc4[nH]3)CC2)cc1`, for which the survival is 126% (inactive).
Consider `Cn1c(=O)oc2cc(S(=O)(=O)N3CCCC(C(=O)N4CCN(c5ccc(F)cc5)CC4)C3)ccc21` (configuration not stated), for which the survival is 92% (inactive).
The figure for `COc1cccc(NC(=O)CN(C)S(=O)(=O)c2cccs2)c1` is 108% (inactive); for `CCCn1c2ccccc2c2cnn(CC(=O)N3CCC(C)CC3)c(=O)c21` it is 76% (inactive).
As to `Cc1cc(C)n(CC(C)O)c(=O)c1C#N` (configuration not stated), the survival is 108% (inactive).
With `CC(C)(C)OC(=O)N1CCC(c2c(C(=O)NCc3ccccn3)cnn2-c2ccccc2Cl)CC1`, the survival was -4% (active).
On to `COc1ccc(NC(=O)c2oc3ccccc3c2NC(=O)C23CC4CC(CC(C4)C2)C3)cc1`, for which the survival was 80% (inactive).
Regarding `COc1cc(NC(=O)N2CCC(CN3CCCC3)CC2)cc(OC)c1OC`, the survival was 79% (inactive).
In the case of `O=C(NC1CC(=O)N(c2ccc(F)cc2)C1)c1ccc(S(=O)(=O)N2CCOCC2)cc1` (configuration not stated), the survival is 93% (inactive).
In the case of `Cc1ccc2ncc(S(=O)(=O)c3ccccc3)c(N3CCCCC3C)c2c1` (configuration not stated), the survival was 7% (active).
The figure for `CCOC(=O)C(CC)N1CCN(Cc2ccc(F)cc2)C(=O)C1=O` (configuration not stated) is 85% (inactive); for `CCOc1ccc(NC(=O)CSc2cn(CC(=O)N3CCCCCC3)c3ccccc23)cc1` it is 95% (inactive).
Consider `CCc1cccc(NC(=O)CSc2ncc3c(n2)-c2ccccc2N(CC)S3(=O)=O)c1`, for which the survival was 101% (inactive).
`COc1ccc(CNC(=O)c2cc3c(=O)n(C)c4ccccc4c3n2C)cc1`: the survival is 89% (inactive).
Next, `Cc1ccc(-c2nnc(NC3CCCC3)s2)cc1`: 76% (inactive); `COc1cccc(NC(=O)Cn2nnc(C(=O)NCCc3ccccc3)c2N)c1`: 144% (inactive).
For `CCCc1nnc(NC(=O)c2cc(=O)c3cc(C)c(C)cc3o2)s1`, the survival is 35% (active).
On to `CCOc1ccc2nc(N3CCCC(C(=O)NCCc4ccc(Cl)cc4)C3)sc2c1` (configuration not stated), for which the survival was 48% (active).
As for `COc1ccc(-c2cn3c(n2)sc2cc(C(=O)Nc4cccc(SC)c4)ccc23)cc1`, the survival is 59% (inactive).
Next, `COc1cccc(C(=O)Nc2cc(C)on2)c1`: 89% (inactive).
Consider `O=C(Nc1ccc(F)cc1F)C1CCCN1S(=O)(=O)c1cccc2nsnc12` (configuration not stated), for which the survival is 94% (inactive).
For the compound `Cc1ccc(-n2ncc3c(NCCCN(C)C)ncnc32)cc1Cl`, the survival is 95% (inactive).
For `COc1cc(NC(=O)Cn2ccn(Cc3ccccc3OC)c(=O)c2=O)cc(OC)c1`, the survival is 52% (inactive).
The figure for `Cc1ccc(NC(=O)CCN2C(=O)c3ccccc3Sc3ncccc32)c(Cl)c1` is 74% (inactive); for `CCCc1cc(=O)oc2c(C)c3c(cc12)CN(CCc1ccc(Cl)cc1)CO3` it is 39% (active).
With `CC(=O)Nc1ccc2nc(SCCOc3ccccc3Cl)sc2c1`, the survival is 3% (active).
